Laboratory results reported in PubChem BioAssay (NCATS).
Results filed as inconclusive are left out. Active and inactive are the calls of the source. Calls come from the whole dose curve; as a rule, active = well fitted cell-killing curve with a large enough effect; inconclusive = small, poorly fitted or top-dose-only effect, or effect the other way; inactive = flat fitted curve, though single readings scatter. Where a SMILES comes first, the peptide text is derived from it.

How the values were obtained:
Test in all cases: Primary qHTS to identify gynecologic anti-cancer compounds using libraries of approved drugs and bioactive compounds (AID 1345084); note: nearly all actives have a fitted effect of over 55% in size
Details in all cases: Gynecologic cancer cell panel viability, ATPlite luminescence, 48 h; series mostly up to 57.5 µM
PA-1 = tested on: PA-1
Summary of the method: (§1)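 Cells, 1,000 per well, were allowed to settle for 16 h at 37 C before compound addition. Five concentrations were tested for 48 h, and viability was read by ATPlite luminescence after 15 min at room temperature.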

SKOV3 = tested on: SKOV3
Summary of the method: as §1

Tov-21-G = tested on: Tov-21-G
Summary of the method: as §1

Tov112D = tested on: Tov112D
Summary of the method: as §1
% is set by controls: 0 for no effect and ±100 for the full control effect.

CC1(C)CCC[C@@]2(C)[C@H]1[C@H](O)C=C(CO)[C@]2(O)CO
inactive: Potency (PA-1) | Potency (SKOV3) | Potency (Tov-21-G) | Potency (Tov112D)

C=C1C(OC(C)=O)CCC2(C)CCC(C(C)(C)O)CC12 (configuration not stated)
inactive: Potency (PA-1) | Potency (SKOV3) | Potency (Tov-21-G) | Potency (Tov112D)

OC[C@H]1O[C@@H](OCCc2ccccc2)[C@H](O)[C@@H](O)[C@@H]1O
inactive: Potency (PA-1) | Potency (SKOV3) | Potency (Tov-21-G) | Potency (Tov112D)

Cc1ccc(C)c(S(=O)(=O)n2cnc3ccccc32)c1
inactive: Potency (PA-1) | Potency (SKOV3) | Potency (Tov-21-G) | Potency (Tov112D)

CC(=O)O[C@@H]1C[C@@H](C)[C@](O)(CCC2=CC(=O)OC2)[C@@]2(C)CCCC(C)(C)C12 (some centres not stated)
inactive: Potency (PA-1) | Potency (SKOV3) | Potency (Tov-21-G) | Potency (Tov112D)

CCCN1CCC[C@@H](c2cccc(S(C)(=O)=O)c2)C1
inactive: Potency (PA-1) | Potency (SKOV3) | Potency (Tov-21-G) | Potency (Tov112D)

CC1CCC2C(C)(C)C(O)C(O)CC2(C)C12Cc1c(O)cc(CO)c(C=O)c1O2 (configuration not stated)
inactive: Potency (PA-1) | Potency (SKOV3) | Potency (Tov-21-G) | Potency (Tov112D)

COc1ccc(CCC(=O)O)c(O[C@@H]2O[C@H](CO)[C@@H](O)[C@H](O)[C@H]2O)c1
inactive: Potency (PA-1) | Potency (SKOV3) | Potency (Tov-21-G) | Potency (Tov112D)

O=C(/C=C/c1ccc(O)cc1)OCC1OC(O)C(OC2OC(CO)C(O)C(O)C2O)C(O)C1O (configuration not stated)
inactive: Potency (PA-1) | Potency (SKOV3) | Potency (Tov-21-G) | Potency (Tov112D)

CCCO[C@@H]1O[C@H](CO)[C@@H](O)[C@H](O)[C@H]1O[C@@H]1OC[C@@H](O)[C@H](O)[C@H]1O
inactive: Potency (PA-1) | Potency (SKOV3) | Potency (Tov-21-G) | Potency (Tov112D)

COc1cccc(C(=O)NCCNc2nc3cc(C)cc(C)c3cc2C#N)c1
inactive: Potency (PA-1) | Potency (SKOV3) | Potency (Tov-21-G) | Potency (Tov112D)

C/C=C/C=C/C=C/C(=O)N(C)C(C(=O)NC(C)C(=O)N1CCCC1C(N)=O)C(C)C (configuration not stated)
inactive: Potency (PA-1) | Potency (SKOV3) | Potency (Tov-21-G) | Potency (Tov112D)

CC1CC(O)/C=C/C(O)/C=C\C(=O)O1 (configuration not stated)
inactive: Potency (PA-1) | Potency (SKOV3) | Potency (Tov-21-G) | Potency (Tov112D)

C=CC(C)(O)CC/C=C(\C)C1CC=C(C)C(=O)O1 (configuration not stated)
inactive: Potency (PA-1) | Potency (SKOV3) | Potency (Tov-21-G) | Potency (Tov112D)

Cc1ccc(Nc2nnc(-c3ccc([N+](=O)[O-])cc3)o2)cc1Cl
inactive: Potency (PA-1) | Potency (SKOV3) | Potency (Tov-21-G) | Potency (Tov112D)

CC1(C)CC[C@]2(C(=O)O[C@@H]3O[C@H](CO)[C@@H](O)[C@H](O)[C@H]3O)CC[C@]3(C)C(=CCC4[C@@]5(C)CC[C@H](O[C@@H]6O[C@H](C(=O)O)[C@@H](O[C@@H]7O[C@H](CO)[C@@H](O)[C@H](O)[C@H]7O)[C@H](O)[C@H]6O)C(C)(C)C5CC[C@]43C)C2C1 (some centres not stated)
inactive: activity change, negative = cytotoxicity (PA-1) 12% [at 11.6 µM] | activity change, negative = cytotoxicity (SKOV3) 7.57% [at 11.6 µM] | activity change, negative = cytotoxicity (Tov-21-G) 4.63% [at 11.6 µM] | activity change, negative = cytotoxicity (Tov112D) 2.05% [at 11.6 µM]

COc1ccccc1CN[C@H]1CCCN[C@H]1c1ccccc1
inactive: Potency (PA-1) | Potency (SKOV3) | Potency (Tov-21-G) | Potency (Tov112D)

Oc1ccc(CC2NCCc3cc(O)c(O)cc32)cc1 (configuration not stated)
inactive: Potency (PA-1) | Potency (SKOV3) | Potency (Tov-21-G) | Potency (Tov112D)

C[C@@H]1O[C@@H](O[C@H]2[C@H](O[C@H]3[C@H](O[C@H]4CC[C@@]5(C)C(CC[C@]6(C)C5CC=C5[C@@H]7CC(C)(C)C[C@@H](O)[C@]7(C)CC[C@]56C)[C@@]4(C)CO)O[C@H](C(=O)O)[C@@H](O)[C@@H]3O)O[C@H](C(=O)O)[C@H](O)[C@@H]2O)[C@H](O)[C@H](O)[C@H]1O (some centres not stated)
inactive: activity change, negative = cytotoxicity (PA-1) 0.484% [at 11.6 µM] | activity change, negative = cytotoxicity (SKOV3) 10.8% [at 11.6 µM] | activity change, negative = cytotoxicity (Tov-21-G) 13.2% [at 11.6 µM] | activity change, negative = cytotoxicity (Tov112D) 5.35% [at 11.6 µM]

CCC/C=C/C=C/C1CC(O)C(O)C(=O)C1CO (configuration not stated)
inactive: Potency (PA-1) | Potency (SKOV3) | Potency (Tov-21-G) | Potency (Tov112D)

CCCSc1nc(NC2CC2c2ccc(F)c(F)c2)c2nnn(C3CC(OCCO)C(O)C3O)c2n1 (configuration not stated)
inactive: Potency (PA-1) | Potency (SKOV3) | Potency (Tov-21-G) | Potency (Tov112D)

CSCC[C@H](NC(=O)[C@H](CO)NC(=O)[C@H](CCC(=O)O)NC(C)=O)C(=O)N[C@H](C=O)CC(=O)O (Ac-ESMD-aldehyde)
inactive: activity change, negative = cytotoxicity (PA-1) -0.0533% [at 11.6 µM] | activity change, negative = cytotoxicity (SKOV3) 3.55% [at 11.6 µM] | activity change, negative = cytotoxicity (Tov-21-G) -0.444% [at 11.6 µM] | activity change, negative = cytotoxicity (Tov112D) 6.37% [at 11.6 µM]

NC(=O)[C@H](Cc1ccccc1)NC(=O)[C@H](CCCN=C(N)N)NC(=O)C12CC3CC(CC(C3)C1)C2
inactive: activity change, negative = cytotoxicity (PA-1) 5.55% [at 11.6 µM] | activity change, negative = cytotoxicity (SKOV3) 6.06% [at 11.6 µM] | activity change, negative = cytotoxicity (Tov-21-G) 4.32% [at 11.6 µM] | activity change, negative = cytotoxicity (Tov112D) -1.65% [at 11.6 µM]
